A selection: hits, their analogues and other compounds. The true share with any hit is near 31%.
CYP2C19 inhib = blockers of cytochrome P450 2C19 activity – biochemical, luminescence, ADME assay, primary screen | 96,000 tested, 21% active | inhibition, % at 5 µM | P33261 | CYP2C19 Supersomes, luciferin-H EGE luminescence, 30 min;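 active means CYP2C19 inhibition above a set limit at 5 µM in the primary screen, cut at about 50% in these data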;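 further: plate controls were negative control wells for no effect and 2.5 mM tranylcypromine positive control for full effect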
Target sequence (P33261 whole entry, looked up): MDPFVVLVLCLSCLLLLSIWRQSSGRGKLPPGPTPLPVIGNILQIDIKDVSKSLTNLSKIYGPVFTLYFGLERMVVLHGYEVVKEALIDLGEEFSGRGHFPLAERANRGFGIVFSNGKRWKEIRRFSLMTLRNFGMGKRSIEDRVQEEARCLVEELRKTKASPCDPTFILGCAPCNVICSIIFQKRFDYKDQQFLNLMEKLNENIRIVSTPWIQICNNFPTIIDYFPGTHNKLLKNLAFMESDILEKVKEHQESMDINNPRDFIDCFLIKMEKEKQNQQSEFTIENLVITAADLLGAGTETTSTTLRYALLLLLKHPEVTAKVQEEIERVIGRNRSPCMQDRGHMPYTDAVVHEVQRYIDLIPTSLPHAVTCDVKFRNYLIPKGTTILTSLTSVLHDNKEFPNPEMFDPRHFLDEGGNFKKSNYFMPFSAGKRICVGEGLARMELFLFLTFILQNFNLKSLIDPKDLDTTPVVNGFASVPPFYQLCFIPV
CYP2C19 activ = human CYP2C19 activators, primary screen, biochemical, luminescence; Cytochrome P450 2C19 (Homo sapiens), P33261; recombinant CYP2C19, luciferin-H EGE luminescence; stronger effect = higher value; 0 = fully inhibited enzyme, 1 = untreated enzyme; activation factor at 5 µM; 96,000 tested, under 10 active; AID 1025, 2008;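 active means activation factor of at least 2 at 5 µM in the primary screen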;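 further: 0 = wells with 2.5 mM tranylcypromine and 1 = vehicle-only wells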
CYP2C9 activ = human CYP2C9 activators, primary screen, biochemical, luminescence | recombinant CYP2C9, luciferin-H conversion; stronger effect = higher value; factor 1 = untreated enzyme, 0 = blocked | Cytochrome P450 2C9 (Homo sapiens), P11712 | 96,000 tested, 1.4% active | AID 1024, 2008 | activation factor at 5 µM;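 active means activation factor of 2 or more for CYP2C9 at a 5 µM dose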;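 further: 0 = sulfaphenazole-blocked wells and 1 = vehicle-only wells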
CYP2C9 inh = blockers of cytochrome P450 2C9 activity – biochemical, luminescence, ADME assay, primary screen | AID 777, 2007 | 96,000 tested, 20% active | inhibition, % at 5 µM | P11712 | CYP2C9 Supersomes, luciferin-H conversion;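 active means blocking of liver enzyme CYP2C9 beyond about 50% at 5 µM, limit read from the data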
PLAP act = PLAP enzyme activators, biochemical, luminescence, HTS. AID 696, 2007. activation fold at 20 µM. purified PLAP enzyme, luminescent substrate read-out; stronger effect = higher value. 96,000 tested, 1.2% active; in the data active means activation fold above about 2
Active calls of the source: *; . = no result shown.

SMILES	CYP2C19 inhib	CYP2C19 activ	CYP2C9 activ	CYP2C9 inh	PLAP act
CCOc1ccccc1-n1nnnc1SCC(=O)Nc1cc2oc3ccccc3c2cc1OC	-4	1	0.5	51*	0.9
CCC(SC1=Nc2ccccc2C2=NC(CC(C)C)C(=O)N12)C(=O)Nc1ccc2c(c1)OCO2 (stereo unspecified)	57*	0.4	0.2	84*	1.4
Cc1nnc(SCC(=O)NCc2ccc3c(c2)OCO3)s1	36	0.6	0.8	16	1
COc1ccc(C2CC(=O)N3C(=C2C#N)SCC3(O)c2ccccc2)cc1 (stereo unspecified)	84*	0.2	0	100*	1.1
COc1ccc(C(=O)Nc2cccc(C)c2)cc1S(=O)(=O)N1CCOCC1	23	0.8	0.9	6	0.9
CN1CCc2c(sc3nc(SCC(=O)N4CCOCC4)nc(N)c23)C1	7	0.9	0.8	18	0.8
O=C(Nc1nccs1)c1ccc(Cl)c(S(=O)(=O)N2CCCCC2)c1	65*	0.3	0.5	53*	0.9
O=C(NCc1cccs1)C1CCCN(c2ncccn2)C1 (stereo unspecified)	53*	0.5	1.2	-18	0.9
COC(=O)c1ccccc1NC(=O)Cn1c(=O)oc2ccc(Cl)cc21	74*	0.3	0.6	41	1
Cc1c(CNC(=O)c2cnn3c2NC(c2ccccc2)CC3C(F)(F)F)cnn1C (stereo unspecified)	-2	1	0.7	30	1.4
C=CCNC(=O)C1CC(=O)N(c2ccc(OCC(=O)Nc3ccccc3)cc2)C1 (stereo unspecified)	19	0.8	0.4	55*	0.8
O=c1c2c3nc4ccccc4nc3n(-c3cccc(F)c3)c2ncn1Cc1ccc2c(c1)OCO2	-2	1	1	0	1.2
COc1ccc(-c2nnc(SC(C)C(=O)NCc3ccc4c(c3)OCO4)n2Cc2ccco2)cc1 (stereo unspecified)	38	0.6	0.6	36	1.6
CN(Cc1ccccc1)c1oc(-c2ccco2)nc1C#N	59*	0.4	0.4	62*	0.9
COc1ccc(S(=O)(=O)N2CCCC2C(=O)Nn2cnnc2)cc1 (stereo unspecified)	7	0.9	1.1	-7	1
O=C1c2ccccc2C(=O)N1CCc1csc(-c2ccccc2)n1	100*	0	1.4	-36	1
O=C(NCCCN1CCN(Cc2ccccc2)CC1)c1nnc(Cc2c(F)cccc2Cl)o1	34	0.7	0.4	56*	1.7
CCOc1ccccc1N(CC(=O)NC1CCCC1)C(=O)CCC(=O)Nc1cc(C)on1	83*	0.2	0.2	83*	1.7
Nc1c(N)c2ccccc2oc1=O	2	1	1	2	1.1
COc1ccc(CCNc2oc(-c3ccccc3OC)nc2C#N)cc1OC	98*	0	0.3	72*	1.6
c1cc(CNc2ccc(N3CCOCC3)cc2)ccn1	24	0.8	0.7	31	0.9
c1ccc(CSc2nnc(-c3sccc3-n3cccc3)o2)cc1	38	0.6	1.1	-9	0.8
Cc1ccc(S(=O)(=O)NCCC(=O)NCc2ccc3c(c2)OCO3)cc1C	38	0.6	2.1*	-111	1
O=S(=O)(NC1CC1)c1ccc(S(=O)(=O)N(Cc2ccccn2)C2CCCC2)cc1	62*	0.4	0.3	71*	1.2
COc1ccccc1NC(=S)NCc1ccco1	64*	0.4	1.3	-34	1
SMILES	CYP2C19 inhib	CYP2C19 activ	CYP2C9 activ	CYP2C9 inh	PLAP act
CCOC(=O)c1ccc(NC(=O)CCOc2ccccc2)cc1	12	0.9	0.4	55*	0.9
COc1ccc(NC(=O)CN2CCN(S(=O)(=O)c3ccc(C(C)C)cc3)CC2)cc1OC	44	0.6	0.6	41	0.9
CCc1ccc(CNc2ccc(O)cc2)cc1	82*	0.2	0.8	23	1.3
COc1ccc(CCNc2oc(-c3ccccc3OC)nc2C#N)cc1	92*	0.1	0.4	60*	0.8
COC(=O)C1=C(C)N(C)C(C)=C(C(=O)OC)C1c1ccc(Cl)cc1	28	0.7	0.4	58*	1
Cc1cc(Cl)ccc1OC(C)C(=O)Nc1ccccc1N1CCOCC1 (stereo unspecified)	90*	0.1	0	97*	1.3
COc1ccc(S(=O)(=O)N2CCN(Cc3cccc(Cl)c3)CC2)cc1	94*	0.1	0.4	61*	1
COC(=O)/C(=C(/F)Sc1cc(C)c(O)c(C)c1)C(F)(F)F	82*	0.2	0.1	94*	1.1
COc1cccc(-n2c(SCc3c(C)noc3C)nnc2-c2cccc(S(=O)(=O)N(C)C)c2)c1	28	0.7	0.7	31	1.6
CN(C)C(=O)CSc1nnc(CCNC(=O)OC(C)(C)C)o1	11	0.9	1.1	-6	0.9
CCOC(=O)c1c(C)sc(Sc2ccc(Cl)cc2[N+](=O)[O-])c1OC	81*	0.2	0.8	21	0.9
O=c1oc(-c2ccccc2Cl)nc2ccsc12	77*	0.2	0.9	14	0.8
CCOc1ccc(NC(=O)N(CCN(C)C)C(C)c2ccncc2)cc1 (stereo unspecified)	19	0.8	0.9	14	1
Nc1c(C(=O)c2ccc(Br)s2)oc2ccccc12	21	0.8	0.8	23	0.7
CCOC(=O)c1cnc(SCC(=O)Nc2sc(C)c(C)c2C#N)nc1N	18	0.8	0.4	62*	1
COc1ccc(N2CCN(C(=O)c3ccc(S(=O)(=O)N4CCOCC4)cc3)CC2)cc1	0	1	1	1	1
CCCn1c(NCc2ccc(N(C)C)cc2)nc2ccccc21	92*	0.1	0.8	24	1.2
COc1cc(CNC2CCCCCC2)cc(OC)c1	37	0.6	1	-1	0.8
CCN(CC(=O)Nc1ccc2c(c1)OC(F)(F)O2)Cc1nc2ccccc2c(=O)[nH]1	88*	0.1	0.1	92*	.
CC(C)Oc1ccccc1C1Nc2ccccc2C(=O)N1c1ccc2c(c1)OCCO2 (stereo unspecified)	95*	0.1	0	96*	1.6
O=C(NCc1cccs1)c1cccc(S(=O)(=O)N2CCCCC2)c1	75*	0.3	0.3	67*	0.9
CCC(C)(C(=O)NC1CCCCC1)N(C(=O)c1cnccn1)c1c(C)n(C)n(-c2ccccc2)c1=O (stereo unspecified)	-2	1	1	0	1.3
Cc1ccc(S(=O)(=O)c2ccc(Cl)cc2)cc1S(=O)(=O)N1CCOCC1	79*	0.2	0.3	69*	1.6
O=C(c1ccc(N2CCCC2=O)cc1)N1CCN(c2ccccc2)CC1	20	0.8	0.6	40	1
Cc1csc(NC(=O)CCN2C(=O)c3ccccc3S2(=O)=O)n1	7	0.9	0.9	13	1
CS(=O)(=O)N(CC(=O)N1CCOCC1)Cc1ccccc1	12	0.9	1	2	1.1
Cc1ccccc1-c1nc(CN2CCC(C(=O)NCc3ccco3)CC2)c(C)o1	6	0.9	0.8	16	1.3

Source: PubChem BioAssay (Sanford-Burnham Center for Chemical Genomics)
